Results from PubChem BioAssay (NCATS).
Records with an inconclusive call do not appear. Entries that show only a call come without a potency. Values without a mark were called inactive. Active and inactive are the calls of the source. Unless noted, calls follow the shape of the full dose curve.

Tests used:
[1] = qHTS for Inhibitors of the Functional Ribonucleoprotein Complex (vRNP) of Lassa (LASV) Arenavirus: LASV Primary Screen - GLuc reporter signal (AID 1347082; calls by dose curve; tested in HEK293 reporter line; also: nearly all actives have a fitted effect of over 60% in size)
[2] = qHTS for Inhibitors of the Functional Ribonucleoprotein Complex (vRNP) of Lassa (LASV) Arenavirus: Viability assay - alamar blue signal for LASV Primary Screen (AID 1347083; calls by dose curve; tested in HEK293 reporter line; also: nearly all actives have a fitted effect of over 80% in size; also: potency is read from the fitted curve at half-maximal effect)
CRL-7250 = normal cell line; test: qHTS assay to identify novel small-molecules to repurpose for Merkel cell carcinoma treatment (AID 1296009; active = well fitted inhibition curve with a large enough effect; also: nearly all actives have a fitted effect of over 60% in size); details: MCC and control cell lines, CellTiter-Glo viability, 72 h; series mostly up to 92 µM
How it was run: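 Cells were treated for 72 hr at 37 degree celsius with compounds in 8- or 11-point dose response. Viability was read by CellTiter-Glo luminescence, normalized to no-cell (cytotoxicity) and DMSO controls.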

[3] = qHTS for Inhibitors of the Functional Ribonucleoprotein Complex (vRNP) of Lymphocytic Choriomeningitis Arenaviruses (LCMV): Viability assay - alamar blue signal for LCMV Primary Screen (AID 1347085; calls by dose curve; tested in HEK293 reporter line; also: nearly all actives have a fitted effect of over 80% in size)
[4] = target: Nucleoprotein (Lymphocytic choriomeningitis virus (strain Armstrong)) (UniProt P09992); test: qHTS for Inhibitors of the Functional Ribonucleoprotein Complex (vRNP) of Lymphocytic Choriomeningitis Arenaviruses (LCMV): LCMV Primary Screen - GLuc reporter signal (AID 1347086); also: nearly all actives have a fitted effect of over 70% in size
Chain of Nucleoprotein (Lymphocytic choriomeningitis virus (strain Armstrong)) (P09992 whole entry, looked up): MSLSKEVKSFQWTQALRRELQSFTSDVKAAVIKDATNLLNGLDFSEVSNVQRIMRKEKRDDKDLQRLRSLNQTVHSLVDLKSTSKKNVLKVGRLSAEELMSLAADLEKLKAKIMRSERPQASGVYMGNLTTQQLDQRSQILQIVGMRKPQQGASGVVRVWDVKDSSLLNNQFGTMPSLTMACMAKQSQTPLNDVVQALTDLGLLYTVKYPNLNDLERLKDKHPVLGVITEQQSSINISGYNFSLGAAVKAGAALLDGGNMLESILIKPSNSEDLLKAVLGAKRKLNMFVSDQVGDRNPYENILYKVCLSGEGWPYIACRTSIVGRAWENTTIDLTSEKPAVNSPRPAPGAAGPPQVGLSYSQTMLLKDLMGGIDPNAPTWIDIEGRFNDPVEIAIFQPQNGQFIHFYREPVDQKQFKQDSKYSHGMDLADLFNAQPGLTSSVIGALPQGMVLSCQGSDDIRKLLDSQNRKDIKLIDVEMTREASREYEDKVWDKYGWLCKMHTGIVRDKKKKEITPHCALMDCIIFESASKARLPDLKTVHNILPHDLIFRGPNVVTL

[5] = Primary qHTS for inhibitors of SARS-S pseudo-typed particle cell entry (AID 1479145); also: nearly all actives have a fitted effect of over 45% in size
[6] = Primary qHTS for Huh7 cytotoxicity: counterscreen for inhibitors of MERS-S pseudotyped particle cell entry (AID 1479147); details: outcome: dose series up to 57.1 µM unless noted
[7] = Primary qHTS for inhibitors of MERS-S pseudo-typed particle cell entry (AID 1479149); also: nearly all actives have a fitted effect of over 60% in size
[8] = Primary qHTS for Vero E6 cytotoxicity: counterscreen for inhibitors of SARS-S pseudo-typed particle cell entry (AID 1479150); details: outcome: dose series up to 57.1 µM unless noted
[9] = Cytotoxicity counterscreen for inhibitors of SARS-CoV-2 cell entry (AID 1645845); also: nearly all actives have a fitted effect of over 50% in size
How it was run: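 HEK293-ACE2 cells (Expi293F stably expressing human ACE2) seeded overnight, then compound for 1 h plus 48 h at 37C. Viability as ATP content by luminescence; normalized to wells with cells and media-only wells.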

CCNC(=O)Nc1ccc2ncc(Nc3ccc(C)cc3)nc2n1
Potency [1]: inactive
Potency [2]: 2.17 µM (active)
Potency (CRL-7250): inactive

C=CC1=C(C(=O)O)N2C(=O)[C@@H](NC(=O)C(=NO)c3csc(N)n3)[C@H]2SC1
Potency [1]: inactive
Potency [2]: inactive
Potency [3]: inactive
Potency [4]: inactive
Potency (CRL-7250): inactive

CC(=O)C1=C(O)C=C2Oc3c(C(C)=O)c(O)c(C)c(O)c3C2(C)C1=O (stereo unspecified)
Potency [1]: inactive
Potency [2]: inactive
Potency [3]: inactive
Potency [4]: inactive
Potency (CRL-7250): inactive

COC(=O)[C@@H]1[C@H]2C[C@@H]3c4[nH]c5ccccc5c4CCN3C[C@@H]2CC[C@@H]1O
Potency [1]: inactive
Potency [2]: inactive
Potency [3]: inactive
Potency [4]: inactive
Potency (CRL-7250): inactive

O=C(CS(=O)Cc1ccco1)NCC=CCOc1cc(CN2CCCCC2)ccn1 (stereo unspecified)
Potency [1]: inactive
Potency [2]: inactive
Potency [3]: inactive
Potency [4]: inactive
Potency (CRL-7250): inactive

C=C[C@@H]1CN2CCC1C[C@@H]2C(O)c1ccnc2ccc(OC)cc12 (stereo partly specified)
Potency [1]: inactive
Potency [2]: inactive
Potency [3]: inactive
Potency [4]: inactive
Potency (CRL-7250): inactive

CC1(C)CCCC2(C)C1C(O)C=C(CO)C2(O)CO (stereo unspecified)
Potency (CRL-7250): inactive

CC(=O)O[C@]1(C(C)=O)CC[C@H]2[C@@H]3C=C(C)C4=CC(=O)CC[C@]4(C)[C@@H]3CC[C@@]21C
Potency [1]: inactive
Potency [2]: inactive
Potency [3]: inactive
Potency [4]: inactive
Potency (CRL-7250): inactive

CN(C)CCC=C1c2ccccc2COc2ccc(CC(=O)O)cc21
Potency [1]: inactive
Potency [2]: inactive
Potency [3]: inactive
Potency [4]: inactive
Potency (CRL-7250): inactive

COc1ccc(CNC(=O)c2cc(-c3cncc(C)c3)ncc2-c2nccs2)nc1OC
Potency (CRL-7250): inactive

CC1COC2(CCN(c3nc(=O)c4cc(C(F)(F)F)cc([N+](=O)[O-])c4s3)CC2)O1 (stereo unspecified)
Potency [1]: inactive
Potency [2]: inactive
Potency [3]: inactive
Potency [4]: inactive
Potency (CRL-7250): inactive

O=C1Nc2ccc(I)cc2C1=Cc1cc(Br)c(O)c(Br)c1
Potency [1]: inactive
Potency [2]: inactive
Potency [3]: inactive
Potency [4]: inactive
Potency (CRL-7250): inactive

CCCCCCCCCCCCCCCCCCCCCCO
Potency [1]: inactive
Potency [2]: inactive
Potency [3]: inactive
Potency [4]: inactive
outcome [5]: inactive [at 0.573 µM]
outcome [6]: inactive [at 0.573 µM]
outcome [7]: inactive [at 0.573 µM]
activity change, negative = cytotoxicity [8]: 2.8% [at 0.573 µM]
Potency [9]: inactive
Potency (CRL-7250): inactive

CC1CNc2c(cccc2S(=O)(=O)N[C@@H](CCCN=C(N)N)C(=O)N2CC[C@@H](C)C[C@@H]2C(=O)O)C1 (stereo partly specified)
Potency [1]: inactive
Potency [2]: inactive
Potency [3]: inactive
Potency [4]: inactive
Potency [9]: inactive
Potency (CRL-7250): inactive
